# Measurements from PubChem BioAssay AID463173 (ICCB-Longwood Screening Facility, Harvard Medical School, 2010).
# Hit rate of the full screen: of about 52,000 compounds, about 4,300 (8.3%) were called active. Rule as the data show it: active = survival mostly below about 52% (no sharp cut-off); inactive = mostly above about 56%. Shown is part of a subset that was picked to be rich in actives.
# System: DeltatarO mutant
# Assay: growth inhibition of S. aureus wild type versus tarO mutant, primary screen, teichoic acid synthesis inhibitors, RN4220, OD600 (AID 463173)
# Conditions: OD600, 18 h, stronger effect = lower value, screened at 18.75 µg/mL (by protocol)
row,SMILES,survival
1,COc1ccccc1NC(=O)CN1C(=O)C(C)(C)c2ccccc21,85% (inactive)
2,CCOC(=O)c1ccc(NC(=O)C(CC)Sc2nc3ncccc3o2)cc1 (configuration not stated),81% (inactive)
3,CSCCC(NS(=O)(=O)c1ccc2c(c1)oc(=O)n2C)C(=O)NCc1ccc(Cl)cc1 (configuration not stated),92% (inactive)
4,C=CCn1c(C#N)c(N)sc1=N,96% (inactive)
5,CCCCS(=O)(=O)c1nc(-c2ccc(Br)cc2)cc(-c2ccccc2)c1C#N,119% (inactive)
6,CCN(CC)CCN(C(=O)c1ccc(C(=O)OC)cc1)c1nc2ccc(Cl)cc2s1,-4% (active)
7,COc1ccc(CSc2nc3ccncc3n2CC(=O)Nc2ccc(C)c(F)c2)cc1,85% (inactive)
8,Cc1ccc2nc(N3CCN(C(=O)C4COc5ccccc5O4)CC3)sc2c1 (configuration not stated),89% (inactive)
9,CSc1nn(Cc2cccc(F)c2)c(N(C(C)=O)C(C)=O)c1S(=O)(=O)c1ccccc1,84% (inactive)
10,COc1ccc(CC(=O)Nc2ccc(-c3nc4ccccc4s3)c(C)c2)cc1,69% (inactive)
11,O=C(Nc1nnc(S(=O)(=O)N2CCCC2)s1)c1ccc(F)cc1,111% (inactive)
12,CCN(CC)CCNC(=O)c1sc2nc3n(c(=O)c2c1C)CCCCC3,53% (inactive)
13,Fc1ccc(-c2cn3cc(Cc4ccccc4Cl)sc3n2)cc1,42% (active)
14,COC(=O)C1(CO)NC(c2ccc(Cl)cc2)C2C(=O)N(C)C(=O)C21 (configuration not stated),66% (inactive)
15,Cc1cccc(CNC(=O)C2CCN(c3nnc(-n4c(C)ccc4C)s3)CC2)c1,95% (inactive)
16,Cc1ccc(NC(=O)CSc2ccc(-c3sc(-c4ccccc4)nc3C)nn2)cc1F,25% (active)
17,CC(=O)Nc1ccc(OC(=O)c2ccco2)cc1,71% (inactive)
18,COc1ccc(CCNC(=O)c2cnn(-c3cccc(C)c3)c2C2CCN(C(=O)OC(C)(C)C)CC2)cc1OC,67% (inactive)
19,CCN(CCN(C)C)C(=O)Cn1ncc2c([nH]c3ccc(C)cc32)c1=O,88% (inactive)

row,SMILES,survival
1,O=C(Cn1c(-c2cccs2)cc2cc(Cl)ccc21)N1CCN(c2ccccc2)CC1,78% (inactive)
2,Cc1ccc(NC(=O)C(C)Sc2nc(=O)cc(N)n2-c2cccc(C)c2)cc1 (configuration not stated),59% (inactive)
3,CCc1ccc(Nc2cc(C)nc3nc(Cc4ccc(Cl)cc4)nn23)cc1,101% (inactive)
4,Cc1cccc(NC(=O)Cn2nc(N3CCN(c4ccccc4)CC3)ccc2=O)c1C,87% (inactive)
5,Cc1cccc(C(=O)NCc2nnc(SCC(=O)Nc3ccccc3F)n2-c2ccccc2)c1,72% (inactive)
6,COc1cc(CSc2ncc(CO)n2Cc2ccc(C)cc2)cc(OC)c1,92% (inactive)
7,Nc1ccc(N2CCOCC2)cc1C(F)(F)F,80% (inactive)
8,CCOC(=O)c1cnc2cc(C(F)(F)F)ccc2c1Nc1ccc(F)cc1F,2% (active)
9,COc1ccc(S(=O)(=O)NCC(c2ccc(N(C)C)cc2)N2CCc3ccccc32)cc1 (configuration not stated),78% (inactive)
10,O=C(c1noc2c1CCCCC2)N1CCN(c2ccc(Cl)cc2)CC1,98% (inactive)
11,CCCCOc1cccc(C(=O)Nc2sc3c(c2C(=O)OCC)CCCC3)c1,53% (inactive)
12,COC(=O)c1cnc(N2CCN(c3ccc(OC)cc3)CC2)c2ccccc12,62% (inactive)
13,COc1ccccc1CN1C(=O)CN(C2CCCCCC2)C(=O)C1c1ccc(C)cc1 (configuration not stated),88% (inactive)
14,Cc1ccc(C)c(N2CCN(S(=O)(=O)c3ccc4[nH]c5c(c4c3)CCCCC5)CC2)c1,80% (inactive)
15,COc1ccc(CCNC(=O)c2cc(C)nc3c2c(C)nn3-c2ccccc2)cc1OC,92% (inactive)
16,COc1ccc(C)c2sc(N(Cc3cccnc3)C(=O)COc3ccccc3)nc12,85% (inactive)
17,COc1ccc(-c2ccc(CNCCCSc3nnnn3C)o2)cc1Cl,79% (inactive)
18,CCC(=O)N1CCc2cc(CNC(=O)C(CC)c3ccccc3)ccc21 (configuration not stated),92% (inactive)
19,Cc1ccc(S(=O)(=O)NCC(c2ccc(N(C)C)cc2)N2CCCC2)cc1 (configuration not stated),98% (inactive)

row,SMILES,survival
1,CN(C)c1ccc(CNC(=O)C2CCCN(S(=O)(=O)c3ccc4c(ccn4C)c3)C2)cc1 (configuration not stated),83% (inactive)
2,COC(=O)C(Cc1c[nH]c2ccccc12)NC(=O)COc1ccc(Cl)cc1Cl (configuration not stated),46% (inactive)
3,CN(Cc1ccccc1)C(=O)Cn1ncc2c3ccccc3n(Cc3cccc(Cl)c3)c2c1=O,90% (inactive)
4,CCOc1ccccc1C(=O)Oc1c(Sc2ccccc2)c(C)nn1C(C)(C)C,91% (inactive)
5,COc1ccc(S(=O)(=O)Nc2cc(-c3cn4cccc(C)c4n3)ccc2C)cc1C,53% (active)
6,COc1ccc(-c2nc3scc(CCNS(=O)(=O)c4ccc(C)cc4)n3n2)cc1,70% (inactive)
7,CC1=C(C(=O)OC2CCCCCC2)C(c2c(F)cccc2Cl)CC(=O)N1 (configuration not stated),57% (inactive)
8,COc1ccc(OC)c(Nc2c3c(nc4ccccc24)CCC3)c1,94% (inactive)
9,COc1cc2c(cc1OC)C(COc1ccccc1OC)N(C(=O)COc1ccc(Cl)cc1)CC2 (configuration not stated),47% (active)
10,COc1cc(OC)cc(C(=O)Nc2ccc(-c3nc4ccccc4s3)c(C)c2)c1,117% (inactive)
11,CCCOc1cccc(C2c3c(oc4ccc(F)cc4c3=O)C(=O)N2CCc2ccc(OC)cc2)c1 (configuration not stated),92% (inactive)
12,Cc1cc(OC(=O)c2cccs2)cc(OC(=O)c2cccs2)c1,99% (inactive)
13,CCOC(=O)c1c(NC(=O)/C=C/c2ccc(C)cc2)sc(C(C)=O)c1C,79% (inactive)
14,COC(=O)N1N=C(c2ccccc2)CC1(O)C(F)(F)F (configuration not stated),85% (inactive)
15,C=CCNC(=O)CSc1ccc(C)cc1,82% (inactive)
16,CC1=C(C(=O)Nc2ccccc2)C(c2ccc(C)o2)NC(=S)N1 (configuration not stated),61% (active)
17,Cc1cc(C)c2oc(C(=O)Nc3c(C(=O)Nc4ccccc4)oc4ccccc34)cc(=O)c2c1,51% (active)
18,Cc1cc(SCCN2CCOCC2)nc2ccccc12,68% (inactive)
19,Cc1oc(-c2ccccc2F)nc1CSCC(=O)NCc1ccccc1,41% (active)
